These results are taken from PubChem BioAssay (NCATS).

Inconclusive results are not listed. Entries that show only a call come without a potency. Values without a mark were called inactive. Calls of active or inactive are those of the source. The call rests on the fitted dose curve; in most records, active means well fitted cell-killing curve with a large enough effect; inconclusive means small, poorly fitted or top-dose-only effect, or effect the other way; inactive means flat fitted curve, though single readings scatter.
Potency means the concentration at half of the fitted maximal effect.

This test deals with CAOV3. The test can be described thus: Primary qHTS to identify gynecologic anti-cancer compounds using libraries of approved drugs and bioactive compounds (AID 1345084). Further: nearly all actives have a fitted effect of over 55% in size. Conditions: Gynecologic cancer cell panel viability, ATPlite luminescence, 48 h; series mostly up to 57.5 µM. The source says:
National Center for Advancing Translational Sciences [NCATS] Assay Overview: Chemotherapeutic drug responses vary from cancer to cancer and from patient to patient. These variations could be caused by a number of factors including patient genomic background, tumor mutations, tumor heterogeneity, and aspects of drug treatment. Chemotherapeutic drug resistance is also a common issue and can lead to ineffective treatment and patient death. Here we have profiled the cell killing effects of thousands of compounds to characterize the responses in three gynecological cancers, identify cancer-selective compounds, and understand the diversity of responses to these compounds from pan-cancer suppressors to single cell line selective compounds. In this assay, we screened a 7,914 compound drug library that included approved drug and bioactive compounds in six ovarian, three cervical, and […] placental cancer cell lines using the ATPlite assay for cell viability. […] The cervical cancer cell lines included HeLa, Ca Ski, and C-33 A. The placental cancer cell lines included JEG-3. HEK 293T cells were used as the control cell line to determine the selectivity index. ATPlite is a luminescence based assay reliant on the conversion of a luciferase substrate to light in the presence of ATP. As a cytotoxic compound will suppress growth and decrease the number of cells, the concentration of ATP will decrease, and less light signal will be detected in the well.
Assay Protocol Summary: 1,000 cells in 4 uL of media were dispensed into white, solid bottom 1536-well plates using a Multidrop Combi (Thermo Scientific). The Assay plates were incubated for 16 hours at 37 C with 5% CO2 in assay plates, followed by the addition of 23 nL of DMSO or drug dissolved in DMSO. Each compound was assayed in five concentrations (0.092, 0.46, 2.3, 11.5, and 57.5 uM), using the automated Wako 1536 Pin Tool workstation and incubated at 37 C with 5% CO2 48 hours. 4 uL of ATPlite, the ATP monitoring reagent, was then added to the each well of the assay plates using the Multidrop Combi reagent dispenser followed by incubation for 15 minutes at room temperature. The resulting luminescence was measured using the ViewLux plate reader.
Regarding `CCCCOc1ccc(OCCCN2CCOCC2)cc1`, the Potency result was “inactive”.

Take `O=c1ccc2ccccc2o1`: the Potency result was “inactive”.

`NC(CS)C(=O)O` (stereo not given): the Potency entry was “inactive”.

With `CCOC(=O)c1cccc(N)c1`, the Potency entry is “inactive”.

Consider `OC(CCN1CCCCC1)(c1ccccc1)c1ccccc1`, for which the Potency result was “inactive”.

`NC(=O)c1cc[n+](CC2=C(C(=O)[O-])N3C(=O)[C@@H](NC(=O)Cc4cccs4)[C@H]3SC2)cc1`: the Potency entry is “inactive”.

In the case of `COc1cc(/C=C/C(=O)O[C@H]2CC[C@]34C[C@]35CC[C@]3(C)[C@@H]([C@H](C)CCC=C(C)C)CC[C@@]3(C)[C@@H]5CC[C@H]4C2(C)C)ccc1O`, the Potency result is “inactive”.

As to `Nc1nc2ncc(CNc3ccc(C(=O)N[C@@H](CCC(=O)O)C(=O)O)cc3)nc2c(=O)[nH]1`, the Potency result is “inactive”.

In the case of `NCCCC[C@H](N[C@@H](CCc1ccccc1)C(=O)O)C(=O)N1CCC[C@H]1C(=O)O`, the Potency entry is “inactive”.

Regarding `CC(C)COC(=O)c1ccc(N)cc1`, the Potency entry is “inactive”.

On to `COc1cccc(OC)c1C(=O)N[C@@H]1C(=O)N2[C@@H]1SC(C)(C)[C@@H]2C(=O)O`, for which the Potency entry is “inactive”.

On to `CCN1CCC[C@H]1CNC(=O)c1c(OC)ccc(Br)c1OC`, for which the Potency result was “inactive”.

For the compound `CC(Cc1ccccc1)(NC(=O)CN)c1ccccc1` (stereo not given), the Potency entry was “inactive”.

As for `CCCCCCC[N+](CC)(CC)CCCCc1ccc(Cl)cc1`, the Potency is 11.2 µM (active).

For `C/C=C(/C(=C/C)c1ccc(O)cc1)c1ccc(O)cc1`, the Potency entry was “inactive”.

In the case of `C=CCc1ccc(O)c(OC)c1`, the Potency result is “inactive”.

Turning to `N[C@@H](CCC(=O)N[C@@H](CS)C(=O)NCC(=O)O)C(=O)O`, the Potency entry is “inactive”.

For the compound `CC(C)(C)NC(=O)[C@@H]1CN(Cc2cccnc2)CCN1C[C@@H](O)C[C@@H](Cc1ccccc1)C(=O)N[C@H]1c2ccccc2C[C@H]1O`, the Potency entry is “inactive”.

With `Cc1cc2c(cc1CC(=O)c1sccc1S(=O)(=O)Nc1onc(C)c1Cl)OCO2`, the Potency result was “inactive”.

`Cc1cccn2c(=O)c(-c3nnn[nH]3)cnc12`: the Potency result was “inactive”.

`CC(=O)OCC(=O)NCCCOc1cccc(CN2CCCCC2)c1`: the Potency entry is “inactive”.

For `O=c1[nH]c(=O)n([C@H]2CCCO2)cc1F`, the Potency entry is “inactive”.

As to `CC1(C)O[C@@H]2[C@@H](CO[C@@]3(COS(N)(=O)=O)OC(C)(C)O[C@@H]23)O1`, the Potency entry is “inactive”.

Consider `C[C@]12CCC(=O)C=C1CC[C@H]1[C@@H]3CC[C@](O)(C(=O)CO)[C@@]3(C)C[C@H](O)[C@@]12F`, for which the Potency entry is “inactive”.

Turning to `O=C(OCC(O)CO)c1ccccc1Nc1ccnc2cc(Cl)ccc12` (stereo not given), the Potency entry is “inactive”.

As to `CN1C(CCl)Nc2cc(Cl)c(S(N)(=O)=O)cc2S1(=O)=O` (stereo not given), the Potency result was “inactive”.

With `CCOc1ccc2nc3cc(N)ccc3c(N)c2c1`, the Potency was 12.6 µM (active).

As to `COc1cc2c(cc1OC)[C@@H]1CC(=O)[C@@H](CC(C)C)CN1CC2`, the Potency result was “inactive”.

With `CCCCC1=NC2(CCCC2)C(=O)N1Cc1ccc(-c2ccccc2-c2nn[nH]n2)cc1`, the Potency result was “inactive”.

Turning to `CCN1CCN(c2cc3c(cc2F)c(=O)c(C(=O)O)cn3C2CC2)CC1`, the Potency result is “inactive”.

Turning to `COc1c(C)c2c(c(O)c1C/C=C(\C)CCC(=O)O)C(=O)OC2`, the Potency result was “inactive”.

On to `Nc1ccc(C(=O)Nc2ccccc2N)cc1`, for which the Potency entry was “inactive”.

Regarding `O=c1[nH]c(=O)n([C@H]2C[C@H](O)[C@@H](CO)O2)cc1C(F)(F)F`, the Potency entry is “inactive”.

`CCn1cc(C(=O)O)c(=O)c2cnc(N3CCCC3)nc21`: the activity change, negative = cytotoxicity is -1.93% [at 11.6 µM].

Turning to `CCOc1ccc(NC(=O)CC(C)O)cc1` (stereo not given), the Potency result is “inactive”.

Consider `CC(C)NC[C@@H](O)COc1cccc2ccccc12`, for which the Potency entry is “inactive”.

As for `O=C(O)CCCCC(=O)O`, the Potency entry was “inactive”.

Regarding `C#C[C@]1(OC(C)=O)CC[C@H]2[C@@H]3CCC4=C[C@@H](OC(C)=O)CC[C@@H]4[C@H]3CC[C@@]21C`, the Potency result is “inactive”.

As to `CC(=O)O[C@]1(C(C)=O)CC[C@H]2[C@@H]3C[C@H](C)C4=CC(=O)CC[C@]4(C)[C@H]3CC[C@@]21C`, the Potency entry is “inactive”.

With `CCN(CC)CCOC(=O)C(c1ccccc1)C1CCCCC1` (stereo not given), the Potency entry was “inactive”.
